Reference: PubChem BioAssay (EPA / NIEHS)
Results filed as inconclusive are left out. The source made the active and inactive calls. Rule for the calls, unless noted: active = hit-call score of the fitted dose curve at least 0.9, where 1 is the maximum; inconclusive = response in the unintended direction; inactive = score below 0.9.

Columns and labels:
[1] = CCTE_Deisenroth_AIME_384WELL_CTox_Active: Cytotoxicity Assessment (CTOX) in CCTE's 384-well Estrogen Receptor Transactivation Assay with AIME metabolic competence (metabolism positive), Deisenroth Lab (AID 2284037);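 note: chemicals first conditioned 2 h by alginate-bound induced rat liver S9 before cells; activity means signal loss indicating cell death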
Summary of the method: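 VM7Luc4E2 breast cells received medium pre-incubated 2 h with chemical over alginate microspheres holding induced male Sprague Dawley rat liver S9; viability read 24 h later by protease-substrate fluorescence. Loss of signal, bidirectional fit, 0.002–200 uM.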

[2] = target: Estrogen receptor (Homo sapiens) (UniProt P03372); test: CCTE_Deisenroth_AIME_384WELL_LUC_Inactive: CCTE's 384-well Estrogen Receptor Transactivation Assay without AIME metabolic competence (ERTA luciferase; metabolism negative), Deisenroth Lab (AID 2284038);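 note: hits raise estrogen receptor luciferase signal so potencies reflect agonists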
Chain of Estrogen receptor (Homo sapiens) (P03372 whole entry, looked up): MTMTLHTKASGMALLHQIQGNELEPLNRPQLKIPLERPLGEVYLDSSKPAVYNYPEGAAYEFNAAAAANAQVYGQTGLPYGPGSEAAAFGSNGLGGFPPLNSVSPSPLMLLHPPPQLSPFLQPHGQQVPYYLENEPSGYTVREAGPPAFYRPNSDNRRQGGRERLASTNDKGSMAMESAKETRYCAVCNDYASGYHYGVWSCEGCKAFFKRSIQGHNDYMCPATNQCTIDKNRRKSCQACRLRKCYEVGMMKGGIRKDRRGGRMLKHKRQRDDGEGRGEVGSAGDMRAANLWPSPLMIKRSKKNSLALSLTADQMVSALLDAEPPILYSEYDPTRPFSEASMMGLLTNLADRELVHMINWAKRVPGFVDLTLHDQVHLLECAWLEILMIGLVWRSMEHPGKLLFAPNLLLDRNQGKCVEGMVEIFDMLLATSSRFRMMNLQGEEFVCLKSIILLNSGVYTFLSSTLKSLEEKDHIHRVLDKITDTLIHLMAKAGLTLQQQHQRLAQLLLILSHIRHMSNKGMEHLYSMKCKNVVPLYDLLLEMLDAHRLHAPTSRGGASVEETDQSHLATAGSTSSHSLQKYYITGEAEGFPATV
Summary of the method: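 VM7Luc4E2 ER transactivation, luciferase bioluminescence after 24 h, using medium pre-incubated 2 h with S9-free alginate microspheres. Concentrations 0.002–200 uM; gain of signal fitted relative to 17beta-estradiol.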

[3] = CCTE_Deisenroth_AIME_384WELL_CTox_Inactive: Cytotoxicity Assessment (CTOX) in CCTE's 384-well Estrogen Receptor Transactivation Assay without AIME metabolic competence (metabolism negative), Deisenroth Lab (AID 2284039);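 note: cell viability via live-cell protease substrate cleaved to fluorescent probe; cells exposed 24 h to medium preincubated 2 h with alginate-water beads without S9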
Summary of the method: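 Fluorescence from a live-cell protease substrate, read after 24 h in VM7Luc4E2 cells, indicated viability. Test medium came from a 2 h AIME step without hepatic S9 (alginate-water microspheres); concentrations spanned 0.002 - 200 uM, single technical replicate per run.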

[4] = target: Estrogen receptor (Homo sapiens) (UniProt P03372); test: CCTE_Deisenroth_AIME_384WELL_LUC_Shift: CCTE's 384-well Estrogen Receptor Transactivation Assay with AIME metabolic competence data shift (ERTA luciferase; difference in metabolism positive and negative), Deisenroth Lab (AID 2284041; active = hit-call score of the fitted dose curve at least 0.9, where 1 is the maximum; inactive = score below 0.9;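 note: shift is response with S9 minus without S9 so positive means metabolism raised ER signal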)
Summary of the method: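 Here, parent compounds undergo 2 h phase I metabolism by PB/BNF-induced rat S9 before 24 h transactivation in VM7Luc4E2 cells; the curve models S9-positive minus S9-negative response over a 10-point series.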

DIO2 (gene 1734) = test: CCTE_GLTED_hDIO2: CCTE's human Deiodinase 2 (DIO2) Inhibition Assay, Great Lakes Toxicology and Ecology Division (GLTED) Lab (AID 2284050)
Summary of the method: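 Iodide released by human deiodinase 2 over 3 h with test chemical, measured spectrophotometrically via Sandell-Kolthoff cerium/arsenic reaction. Run n=3; inhibition referenced to DMSO.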

[5] = CCTE_Shafer_MEA_dev_active_electrodes_number: CCTE's Neural Network Formation Assay for Number of Active Electrodes, Shafer Lab (AID 2284040);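 for AC50: potency for loss of active electrodes versus DMSO so lower counts are hits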
Summary of the method: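 Counts electrodes per well firing at least 5 spikes/min, recorded on days 5, 7, 9 and 12 in rat cortical cultures dosed continuously from plating (treatment refreshed DIV 5, 9). Value is the area under the curve over recordings, fitted downward relative to DMSO.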

[6] = CCTE_Shafer_MEA_dev_burst_rate: CCTE's Neural Network Formation Assay for Burst Rate, Shafer Lab (AID 2284042; active = hit-call score of the fitted dose curve at least 0.9, where 1 is the maximum; inactive = score below 0.9;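 for AC50: potency for loss of burst rate below DMSO control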)
Summary of the method: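 Developmental network assay measuring how 12-day exposure of rat cortical neuron cultures alters bursting on extracellular MEA recordings. Values are AUC of well-mean burst rate across four recording days, relative to DMSO vehicle.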

[7] = CCTE_Shafer_MEA_dev_bursting_electrodes_number: CCTE's Neural Network Formation Assay for Number of Bursting Electrodes, Shafer Lab (AID 2284043);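 for AC50: potency is for loss of bursting electrodes relative to DMSO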
Summary of the method: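 Counted: electrodes with burst rate ≥1 per 2 min in each well. Cells: primary rat cortex, 1.5 x 10^5/well, on 16-electrode MEA wells. Exposure: DIV 0–12, compound renewed DIV 5 and 9. Recording days 5, 7, 9, 12; AUC vs DMSO baseline.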

[8] = CCTE_Shafer_MEA_dev_per_burst_interspike_interval: CCTE's Neural Network Formation Assay for Burst Interspike Interval, Shafer Lab (AID 2284044; active = hit-call score of the fitted dose curve at least 0.9, where 1 is the maximum; inactive = score below 0.9;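 note: mean spike spacing inside bursts as AUC over recordings on days 5 7 9 12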;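 for AC50: potency for a decrease of within-burst interspike interval below DMSO level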)
Summary of the method: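 Mean interspike interval within single-electrode bursts, averaged over bursting electrodes, from rat cortical cultures on MEA plates recorded on days 5, 7, 9 and 12. Continuous compound exposure from plating; trapezoidal AUC fitted downward relative to DMSO.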

[9] = CCTE_Shafer_MEA_dev_burst_duration_mean: CCTE's Neural Network Formation Assay for Mean Burst Duration, Shafer Lab (AID 2284045; active = hit-call score of the fitted dose curve at least 0.9, where 1 is the maximum; inactive = score below 0.9;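 for AC50: curve fitted for loss meaning shorter burst duration than DMSO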)
Summary of the method: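 Network-formation assay in primary rat cortical neurons; treatment spans twelve days of development. Mean burst duration per well is integrated by trapezoidal AUC and fitted in the loss-of-signal direction against DMSO baseline.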

[10] = CCTE_Shafer_MEA_dev_interburst_interval_mean: CCTE's Neural Network Formation Assay for Mean Interburst Interval, Shafer Lab (AID 2284046; active = hit-call score of the fitted dose curve at least 0.9, where 1 is the maximum; inactive = score below 0.9;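 note: well-mean interburst interval of bursting electrodes as AUC over four recording days; curve fitted for decrease in interburst interval relative to DMSO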)
Summary of the method: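 Network formation assay in primary rat cortical cultures, exposed from DIV 0 to 12. Mean interburst interval per well, integrated as AUC over four recordings.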

[11] = CCTE_Shafer_MEA_dev_inter_network_spike_interval_mean: CCTE's Neural Network Formation Assay for Mean Inter-network Spike Interval, Shafer Lab (AID 2284047; active = hit-call score of the fitted dose curve at least 0.9, where 1 is the maximum; inactive = score below 0.9)
Summary of the method: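 Compound was given at plating to primary rat cortical neurons and renewed with full medium changes on DIV 5 and 9. Extracellular activity was recorded on days 5, 7, 9, 12; AUC values were fitted for loss relative to DMSO control.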

[12] = CCTE_Shafer_MEA_dev_network_spike_number: CCTE's Neural Network Formation Assay for Number of Network Spikes, Shafer Lab (AID 2284048; active = hit-call score of the fitted dose curve at least 0.9, where 1 is the maximum; inactive = score below 0.9;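 note: synchronized bursts across electrodes counted on days 5 7 9 12 and integrated as AUC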;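 for AC50: fit as a loss of signal meaning fewer network spikes than DMSO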)
Summary of the method: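 Extracellular recordings from 16-electrode wells track network formation in rat cortical cultures under continuous treatment from plating. The endpoint is network spike number, expressed as AUC across DIV 5–12 relative to DMSO vehicle.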

[13] = CCTE_Shafer_MEA_dev_network_spike_peak: CCTE's Neural Network Formation Assay for Mean Number of Electrodes in Network Spike, Shafer Lab (AID 2284049; active = hit-call score of the fitted dose curve at least 0.9, where 1 is the maximum; inactive = score below 0.9;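 for AC50: fitted for loss of signal meaning fewer electrodes in network spikes than DMSO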)
Summary of the method: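 Continuous 12-day exposure of rat cortical cultures, starting at plating, on MEA plates. Endpoint: electrodes participating in network-spike peaks, AUC across DIV 5–12, DMSO as negative control.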

[14] = CCTE_Shafer_MEA_dev_spike_duration_mean: CCTE's Neural Network Formation Assay for Mean Spike Duration, Shafer Lab (AID 2284051; active = hit-call score of the fitted dose curve at least 0.9, where 1 is the maximum; inactive = score below 0.9;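 note: mean network spike duration pooled as area under curve over DIV 5 to 12 recordings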;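 for AC50: potency for a decrease in mean network spike duration versus DMSO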)
Summary of the method: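 With DMSO as baseline, loss of mean network spike duration was scored from extracellular recordings of rat cortical neurons on MEA plates. Exposure spanned plating to DIV 12; the four recording days were collapsed into one AUC value.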

[15] = CCTE_Shafer_MEA_dev_network_spike_duration_std: CCTE's Neural Network Formation Assay for Standard Deviation of Network Spike Duration, Shafer Lab (AID 2284052; active = hit-call score of the fitted dose curve at least 0.9, where 1 is the maximum; inactive = score below 0.9;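 note: area under curve of spike duration SD across recording days 5 to 12; hits are decreases in network spike duration SD versus DMSO vehicle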)
Summary of the method: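 Developing networks of rat cortical neurons were exposed over twelve days in vitro on 48-well MEA plates. Trapezoidal AUC of recordings (DIV 5–12) was analysed for signal loss relative to DMSO vehicle.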

[16] = CCTE_Shafer_MEA_dev_per_network_spike_spike_number_mean: CCTE's Neural Network Formation Assay for Mean Number of Spikes in a Network Spike, Shafer Lab (AID 2284053; active = hit-call score of the fitted dose curve at least 0.9, where 1 is the maximum; inactive = score below 0.9)
Summary of the method: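 First, rat cortical cells (1.5 x 10^5/well) were seeded onto MEA wells; second, dosing began at plating and was refreshed on DIV 5 and 9; finally, network-spike spike counts across DIV 5–12 were summarized as AUC.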

[17] = CCTE_Shafer_MEA_dev_per_network_spike_spike_percent: CCTE's Neural Network Formation Assay for Percent of Spikes in a Network Spike, Shafer Lab (AID 2284054; active = hit-call score of the fitted dose curve at least 0.9, where 1 is the maximum; inactive = score below 0.9)
Summary of the method: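 Developing networks of rat cortical neurons are dosed at day 0 and recorded extracellularly four times up to day 12. The endpoint is the area under the curve of percent spikes in network spikes, fitted in the negative direction relative to DMSO.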

[18] = UKN5_HCS_SBAD2_cell_viability: Viability Assessment in the University of Konstanz (UKN) Leist Lab Neurite Outgrowth Assay in human iPSC-derived immature Dorsal Root Ganglia Neurons (UKN5) (AID 2284056; active = hit-call score of the fitted dose curve at least 0.9, where 1 is the maximum; inactive = score below 0.9)
Summary of the method: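 iPSC-derived immature peripheral neurons (SBAD2) seeded on Matrigel with CHIR99021, SU5402 and DAPT, dosed 1 h later for 24 h. Viability from Hoechst H-33342 and calcein-AM live staining, high-content imaging; bidirectional fit versus DMSO.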

[19] = CCTE_Shafer_MEA_dev_LDH: CCTE's Lactate Dehydrogenase Assay for Cytotoxicity in the Neural Network Formation Assay, Shafer Lab (AID 2284068);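 note: exposure for twelve days from plating with re-dosing on DIV 5 and 9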
Summary of the method: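 Developing rat cortical networks on MEA plates are exposed to compound for 12 days from plating. LDH activity is measured spectrophotometrically, with DMSO as baseline.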

Measured: AC50

COC(=O)CCCC(=O)OC
inactive: [1]

CN(C)CCCN(C)CCCN(C)C
inactive: [1] | [2] | [3] | [4]

CCCCC(CC)CO (stereo unspecified)
inactive: [1] | [3]

CCCCCCCC(=O)OC
inactive: [1] | [2] | [3] | [4]

O=C(O)CC(O)(CC(=O)O)C(=O)O
inactive: [1] | [2] | [4]

O=C(O)c1[nH]n(-c2ccc(S(=O)(=O)O)cc2)c(=O)c1N=Nc1ccc(S(=O)(=O)O)cc1
inactive: [2] | [4]
active: [1] 100 µM | [3] 100 µM

O=C1CCCCC1
inactive: [1] | [2] | [3] | [4]

CC(C)OC(=O)C(C)(C)Oc1ccc(C(=O)c2ccc(Cl)cc2)cc1
inactive: [1] | [2] | [3] | [4]

CC(C)c1cccc(C(C)C)c1
inactive: [1] | [2] | [3] | [4]

O=C(O)CN(CC(=O)O)CC(=O)O
inactive: [1]
active: [2] 28.8 µM | [4] 233 µM

c1ccc2occc2c1
inactive: [1] | [2] | [3] | [4]

Oc1ccccc1O
active: [1] 100 µM | [3] 51.8 µM

O=[Si]=O
inactive: [1] | [2] | [3] | [4]

CSc1ccc(Oc2ccc(S(N)(=O)=O)cc2CN(C)C)cc1C
inactive: [1] | [2] | [3] | [4]

NC=O
inactive: [1] | [3]

CC(C)(O)c1ccc(CNC(=O)c2cccnc2Oc2ccc(F)cc2)cc1
inactive: [1]

CCOCCOCCO
inactive: [1] | [3]

CC(=O)OCC(COC(C)=O)OC(C)=O
inactive: [1]

C/C=C/C=C/C(=O)O
inactive: [1] | [3]

Cc1ccc(C(C)(C)C)c(O)c1
inactive: [1] | [2] | [3] | [4]

CCCCCCCCCCCCCCCCO
inactive: [1] | [2] | [4] | DIO2 (gene 1734)

CC1(C)C(=O)NC(=O)N1CO
inactive: [1] | [2] | [3] | [4]

CC(C)NCC(O)c1ccc(O)c(O)c1 (stereo unspecified)
active: [1] 106 µM | [3] 100 µM

S=c1[nH]c2ccccc2s1
active: DIO2 (gene 1734) 53.4 µM

O=C1NC(=O)C(c2ccccc2)(c2ccccc2)N1
not listed: [1] | [2] | [3] | [4] | DIO2 (gene 1734)
inactive: all other assays above

CCCCCCCCCCCCCCOS(=O)(=O)O
active: DIO2 (gene 1734) 36.9 µM

CCN(CC)CCOc1ccc(C(=C(Cl)c2ccccc2)c2ccccc2)cc1
active: DIO2 (gene 1734) 53.3 µM

CC1=C(C)S(=O)(=O)CCS1(=O)=O
inactive: [4]
active: [1] 172 µM | [3] 100 µM

CCCCCCC(C=O)=Cc1ccccc1
active: DIO2 (gene 1734) 15.2 µM
inactive: [3]

C/C=C/c1ccc(OC)cc1
inactive: [1] | [3]

COC(=O)[C@H]1[C@H]2C[C@@H]3c4[nH]c5cc(OC)ccc5c4CCN3C[C@H]2C[C@@H](OC(=O)c2cc(OC)c(OC)c(OC)c2)[C@@H]1OC
active: [5] 5.24 µM | [6] 5.23 µM | [7] 3.34 µM | [8] 3.76 µM | [9] 2.43 µM | [10] 3.27 µM | [13] 5.07 µM | [14] 2.71 µM | [15] 2.18 µM | [16] 4.8 µM | [17] 15.3 µM | [19] 6.75 µM
inactive: [11]

Nc1nc(=S)c2[nH]cnc2[nH]1
inactive: [1] | [3] | [4]

Cc1ccc(-c2cc(C(F)(F)F)nn2-c2ccc(S(N)(=O)=O)cc2)cc1
active: DIO2 (gene 1734) 156 µM

O=Cc1ccccc1C=O
active: DIO2 (gene 1734) 46.6 µM

COC(=O)CCC(=O)OC
inactive: [2] | [4]

CN(C)CCCN1c2ccccc2Sc2ccc(Cl)cc21
active: [5] 5.17 µM | [6] 5.08 µM | [7] 4.33 µM | [8] 8.95 µM | [9] 4.79 µM | [10] 7.95 µM | [12] 8.7 µM | [13] 5.16 µM | [14] 3.38 µM | [15] 2.81 µM | [16] 4.44 µM | [17] 9.39 µM | [18] 13.7 µM | [19] 5.01 µM
inactive: [11]

Cc1c(C)c2c(c(C)c1O)CCC(C)(COc1ccc(CC3SC(=O)NC3=O)cc1)O2 (stereo unspecified)
active: DIO2 (gene 1734) 70.1 µM

O=C1O[C@H]([C@H](O)CO)C(O)=C1O
inactive: [3]

CC(=O)O
inactive: [1] | [3]

O=C(O)c1cccnc1
inactive: [3]

NC1CCCCC1
inactive: [2] | [4]

Cc1occc(=O)c1O
inactive: [3]

O=C(Oc1ccccc1)c1cccc(C(=O)Oc2ccccc2)c1
active: DIO2 (gene 1734) 42.3 µM

OCC(O)CO
not listed: [1] | [2] | [3] | [4] | DIO2 (gene 1734) | [18] | [19]
inactive: all other assays above

CCCCCCC(CCCCCCCCCCC(=O)OCC(COC(C)=O)OC(C)=O)OC(C)=O (stereo unspecified)
inactive: [2] | [3] | [4]

CC(=O)CC(c1ccccc1)c1c(O)c2ccccc2oc1=O (stereo unspecified)
active: [5] 2.98 µM | [7] 2.98 µM | [13] 2.98 µM | [16] 2.98 µM
not listed: [2] | [4] | DIO2 (gene 1734) | [18]
inactive: all other assays above

CC(=O)O[C@]1(C(C)=O)CC[C@H]2[C@@H]3C=C(Cl)C4=CC(=O)[C@@H]5C[C@@H]5[C@]4(C)[C@H]3CC[C@@]21C
inactive: DIO2 (gene 1734)
